Screening results from PubChem BioAssay.
Rows were chosen to be rich in hits. Some 2.2% of all compounds tested hit in one or more screens of this group.
VLA-4 inh: inhibition in a human VLA-4 binding assay | P13612 | VLA-4 expressing cells, ligand binding flow cytometry | inhibition, % (about 7 µM as worked out from the volumes in the protocol) | 330,000 tested, 0.2% active | AID 2557; in the data active means inhibition above about 50%
MEKK3 PB1 HTS: raises or lowers MEK5 binding to the human MEKK3 PB1 domain | Q99759 | bead-based flow cytometry, Alexa488-MEK5 binding to MEKK3; actives lie on both sides; 0 = blocked by unlabeled MEK5, 100 = vehicle | binding response (% of control), % at 10 µM | 290,000 tested, 1.4% active;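 active means binding response more than 3 SD above or below the average of its plate-row segment, actives on both sides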;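 further: Alexa488 bead fluorescence after subtracting the streptavidin-only scavenger bead signal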
Target sequence (Q99759 whole entry, looked up, the tested form may be a part): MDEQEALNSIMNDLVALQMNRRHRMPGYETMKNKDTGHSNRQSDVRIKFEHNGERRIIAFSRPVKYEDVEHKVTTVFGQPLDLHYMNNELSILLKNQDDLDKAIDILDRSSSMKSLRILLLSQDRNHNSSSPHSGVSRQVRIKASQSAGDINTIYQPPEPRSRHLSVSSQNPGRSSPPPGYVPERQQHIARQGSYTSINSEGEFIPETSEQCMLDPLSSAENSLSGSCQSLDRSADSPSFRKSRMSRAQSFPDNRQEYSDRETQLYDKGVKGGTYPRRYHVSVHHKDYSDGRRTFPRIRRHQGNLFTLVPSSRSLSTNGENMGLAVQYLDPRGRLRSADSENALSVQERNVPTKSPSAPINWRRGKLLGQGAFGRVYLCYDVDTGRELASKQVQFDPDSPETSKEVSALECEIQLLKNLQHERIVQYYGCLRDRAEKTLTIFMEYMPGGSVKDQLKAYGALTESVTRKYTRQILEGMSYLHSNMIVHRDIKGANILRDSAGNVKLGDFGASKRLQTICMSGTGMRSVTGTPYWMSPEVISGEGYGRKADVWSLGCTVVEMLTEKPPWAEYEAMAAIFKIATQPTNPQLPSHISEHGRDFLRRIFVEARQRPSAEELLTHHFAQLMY
MEKK2 WT-MEK5: raises or lowers MEK5 binding to wildtype human MEKK2 PB1 domain; Q9Y2U5; bead flow cytometry, Alexa488-MEK5 binding to MEKK2 WT; actives lie on both sides; 290,000 tested, 1.1% active; binding response (% of control), % at 10 µM; in the data active means binding response below about 67% or above about 130%
MEKK2mut PB1 HTS: signal of MEK5 binding to mutant human MEKK2 PB1 domain | 290,000 tested, 0.35% active | percent response, % at 10 µM | bead flow cytometry, Alexa488-MEK5 binding to MEKK2 mutant; in the data active means percent response above about 24%, passing the limit was not always enough
MEKK2wt confirm: raises or lowers MEK5 binding to wildtype human MEKK2, retest. shares compounds with MEKK3 PB1 HTS. bead flow cytometry, Alexa488-MEK5 binding to MEKK2 WT; actives lie on both sides. binding response (% of control), % at 10 µM. 5,900 tested, 2.4% active. AID 1892; in the data active means binding response below about 16% or above about 210%; inactive means in between
MEKK2mut confirm: signal of MEK5 binding to mutant human MEKK2, retest | percent response, % at 10 µM | bead flow cytometry, Alexa488-MEK5 binding to MEKK2 mutant | shares compounds with MEKK3 PB1 HTS | AID 1893 | 5,900 tested, 2% active; in the data active means percent response mostly above about 71%, no sharp cut-off; inactive means mostly below about 38%;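 further: higher means compound restores mutant binding toward wildtype level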
MEKK3-MEK5 inh: MEKK3-MEK5 PB1 inhibition, single concentration confirmation. shares compounds with MEKK3 PB1 HTS. bead flow cytometry, Alexa488-MEK5 binding to MEKK3; stronger effect = lower value. binding response (% of control), % at 10 µM. 5,900 tested, 1.8% active. AID 1894;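 active means binding response below 72% of control, or above a set upper limit, though filed actives all read lower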;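 further: 100% = DMSO only wells and 0% = binding blocked by excess unlabeled MEK5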
An asterisk follows results filed as active; i = inactive; . = no result given; [ ] = dose if it differs, or a comment.

SMILES	VLA-4 inh	MEKK3 PB1 HTS	MEKK2 WT-MEK5	MEKK2mut PB1 HTS	MEKK2wt confirm	MEKK2mut confirm	MEKK3-MEK5 inh
CC1(C)CC(=O)/C(=C(/O)Cc2ccccc2)C(=NCCc2ccccc2)C1	7	128*	98	-1	104	-1	108
CN(C)CCn1nnc2c(=O)oc3ccccc3c21	6	56*[inhibitor]	.	-32	101	1	102
Brc1ccc(C2=Nc3cccc4cccc(c34)N2)o1	9	142*	109	2	99	3	98
O=C(Nc1cccc(O)c1)C(Cc1ccccc1)N1C(=O)c2cccc3cccc(c23)C1=O (centres undefined)	6	140*	101	0	98	-3	102
Nc1ccccc1C(=O)NNC1=C(C(=O)C(F)(F)F)CCC1	3	103	106	4	.	.	.
Cc1ccc(-c2[nH]c3ccccc3c2SCCNC(=O)c2cc3ccccc3oc2=O)cc1	16	94	96	1	.	.	.
COC(=O)C(CC(C)C)NC(=O)c1cccs1 (centres undefined)	1	129*	108	-1	95	-3	98
O=C(COc1ccccc1Cl)NCCCNC(=O)c1cccnc1	14	101	97	2	.	.	.
CC12CCC(C(=O)NNc3ccc([N+](=O)[O-])cc3)(OC1=O)C2(C)C (centres undefined)	0	132*	129	29	103	4	104
CCc1ccc(NC(=O)COC(=O)c2nc3nc(C)cc(C)n3n2)cc1	2	.	.	.	.	.	.
O=C(Nc1cccc(C(F)(F)F)c1)C(SCCO)c1ccccc1 (centres undefined)	8	131*	105	0	53	-28	59*
Cc1c(NS(=O)(=O)c2cc(C(=O)NCCN(C)C)ccc2Cl)c(=O)n(-c2ccccc2)n1C	1	105	110	3	.	.	.
COCCNC(=O)C(c1ccc(OC)cc1)N(C(=O)Cn1nnc2ccccc21)c1cccnc1 (centres undefined)	3	105	97	-8	.	.	.
O=C(NCCCN1CCOCC1)c1ccc2c(c1)N(Cc1ccccc1)C(=O)c1ccccc1S2	21	101	111	5	.	.	.
CCCC1OC2CC3C4CCC5=CC(=O)C=CC5(C)C4C(O)CC3(C)C2(C(=O)O)O1 (centres undefined)	-5	101	99	5	.	.	.
COC(=O)CS(=O)(=O)c1cccc2cccnc12	0	3.0*[inhibitor]	4.0*[inhibitor]	-60	90	-7	92
Cc1ccc(NC(=S)N/N=C2\CCCCC2C)cc1 (centres undefined)	10	103	100	0	.	.	.
CC(C)Cc1nnc(NC(=O)C2CCN(C(=O)c3ccc(F)cc3)CC2)s1	4	.	.	.	.	.	.
CCCc1ccc(Oc2cn[nH]c2-c2ccc(O)c(C)c2O)cc1	13	123*	105	3	97	-9	96
COc1cc2c3nnc(-c4ccc(F)cc4)c-3cn(Cc3cccc(C)c3)c2cc1OC	i	104	167*	48*	197	61	108
Cc1cc(C)cc(NC(=O)c2ccc(S(=O)(=O)C(F)F)cc2)c1	3	144*	110	1	107	6	103
OC(COC(c1ccc(Cl)cc1)c1ccc(Cl)cc1)CN1CCc2ccccc2C1 (centres undefined)	-2	110	164*	14	203	63	113
O=C(Oc1coc(CSc2nnc(NC(=O)C3CC3)s2)cc1=O)c1c(F)cccc1F	-5	64*[inhibitor]	84	-1	102	5	107
CCN1C(=O)C(=O)N(Cc2ccc(OC)c(F)c2)C1=O	4	102	98	1	.	.	.
CCS(=O)(=O)N1N=C(c2cccc(NS(C)(=O)=O)c2)CC1c1ccccc1 (centres undefined)	-306	.	.	.	.	.	.
SMILES	VLA-4 inh	MEKK3 PB1 HTS	MEKK2 WT-MEK5	MEKK2mut PB1 HTS	MEKK2wt confirm	MEKK2mut confirm	MEKK3-MEK5 inh
NC(=O)c1ccc(-n2nnnc2Oc2ccccc2)cc1	14	81*[inhibitor]	83	-9	103	4	105
C/C(=N\NC1=NCCN1)c1ccc(N)c([N+](=O)[O-])c1	16	46*[inhibitor]	59	-31	108	5	105
COc1cc(/C=C2\SC(=S)N(Nc3ccccc3)C2=O)ccc1O	-190	94	58	-3	.	.	.
CCn1cc(CN2CCC(C(=O)Nc3cccc(-c4cccc(OC)c4)c3)CC2)cn1	13	98	102	2	.	.	.
c1ccc2c(c1)ccc1ncccc12	4	105	92	-10	.	.	.
CCN1CCN(CCCNC(=O)C2c3ccccc3C(=O)N(c3ccc(OC)cc3)C2c2ccc(OC)cc2)CC1 (centres undefined)	6	96	100	-4	.	.	.
Cc1cccc2sc(N(CCCN(C)C)C(=O)c3sc4ccccc4c3Cl)nc12	46	109	197*	53*	137	27	106
O=S(=O)(c1cccc2nsnc12)N1CCN(c2ccc(F)cc2)CC1	-16	72*[inhibitor]	74	-10	97	1	100
O=C(NCCS(=O)(=O)N1CCN(c2cccc(Cl)c2)CC1)c1ccc2c(c1)OCO2	6	.	.	.	.	.	.
Cn1c(=O)c2c(nc(NCC3CCCC(CN)C3)n2Cc2ccc(Cl)cc2Cl)n(C)c1=O (centres undefined)	7	104	141*	30*	185	48	109
Cn1c(=O)c2c(nc(NCCNC(=O)c3ccco3)n2Cc2ccc(Cl)cc2Cl)n(C)c1=O	4	99	106	3	.	.	.
Cc1cc(C)cc(NC(=S)NCCN(C2CCCCC2)C2CCCC2)c1	9	101	136	19	.	.	.
CC(C)C(=O)NNC(=O)CSc1nc(C2CCCCC2)nc2ccccc12	2	140*	108	2	103	3	104
COc1ccc(CCNC(=O)C2CC(=O)N(c3ccc(C)cc3)C2)cc1OC (centres undefined)	2	102	105	3	.	.	.
CC(C)N1CCc2c(sc(NC(=O)c3ccc(S(=O)(=O)N4CCc5ccccc54)cc3)c2C(N)=O)C1	-24	107	196*	56*	164	27	99
CCCN(CCC)C(=O)c1cc(S(=O)(=O)N2CCCCC2)c[nH]1	-19	103	103	2	.	.	.
